Records with an inconclusive call do not appear. Active and inactive are the calls of the source. Calls come from the whole dose curve; as a rule, active = well fitted curve in the direction sought with a large enough effect in the signal ratio, with a control signal flat (not every such curve was filed as active); inconclusive = small, poorly fitted or top-dose-only effect, or effect the other way, or a change in a side signal; inactive = no such curve, though single readings can be large or run the other way; the % refers to the signal ratio.

Sequence of Peroxisome proliferator-activated receptor gamma (Homo sapiens) (P37231 whole entry, looked up): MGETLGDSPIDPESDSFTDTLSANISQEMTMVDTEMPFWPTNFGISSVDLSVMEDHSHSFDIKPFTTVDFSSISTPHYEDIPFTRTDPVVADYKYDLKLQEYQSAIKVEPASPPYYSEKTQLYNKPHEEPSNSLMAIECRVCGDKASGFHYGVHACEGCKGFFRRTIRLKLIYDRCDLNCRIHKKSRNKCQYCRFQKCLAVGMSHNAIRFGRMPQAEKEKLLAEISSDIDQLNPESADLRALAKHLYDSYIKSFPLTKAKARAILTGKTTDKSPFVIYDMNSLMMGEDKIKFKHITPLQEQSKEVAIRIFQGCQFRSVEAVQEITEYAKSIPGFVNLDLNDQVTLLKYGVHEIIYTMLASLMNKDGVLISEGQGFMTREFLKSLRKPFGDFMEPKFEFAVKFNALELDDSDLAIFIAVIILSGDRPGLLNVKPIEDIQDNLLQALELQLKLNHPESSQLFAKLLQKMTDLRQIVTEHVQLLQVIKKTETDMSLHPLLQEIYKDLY

In this assay the target is Peroxisome proliferator-activated receptor gamma (Homo sapiens) (UniProt P37231). As to the kind of experiment: qHTS assay for small molecule agonists of peroxisome proliferator-activated receptor gamma signaling (AID 588536). To be noted: HEK293 PPARg-UAS-bla, beta-lactamase ratio, 16 h, percent of rosiglitazone response, DMSO as zero; series mostly up to 76.7 µM. The text has this:
NIH Chemical Genomics Center [NCGC] U.S. Environmental Protection Agency [EPA] National Institutes of Environmental Health Sciences [NIEHS] National Toxicology Program [NTP] NCGC Assay Overview The Peroxisome proliferator-activated receptors (PPARs) are lipid-activated transcription factors of the nuclear receptor superfamily with three distinct subtypes namely PPAR alpha, PPAR delta (also called PPAR beta) and PPAR gamma. All these subtypes heterodimerizes with Retinoid X receptor (RXR) and these heterodimers regulate transcription of various genes. PPAR-gamma (glitazone receptor) agonists have been used in the treatment of type 2 diabetes and dyslipidaemia. It is involved in the regulation of glucose and lipid metabolism. PPAR-gamma activates certain genes like Paraoxonase 1 which is responsible for hydrolyzing organophosphates. PPAR-gamma agonists may also be therapeutically important in the treatment of coronary artery disease, obesity and cancer and atherosclerosis.
NCGC Assay Protocol Summary Using a beta-lactamase reporter-gene under control of Peroxisome Proliferator-Activated-gamma (PPAR-gamma) response element, a cell-based assay [GeneBLAzer PPAR-gamma-UAS-bla assay developed by Invitrogen] was used to measure PPAR-gamma ligands signaling. GeneBLAzer PPAR-gamma-UAS-bla-HEK293 cells were used with assay medium containing 1% charcoal/dextran treated FBS. The assay was performed in clear bottom black Greiner 1536-well plates. Rosiglitazone was used in the screen as the positive control. Library compounds were measured for their ability to stimulate the reporter gene activity. Compounds were screened in a titration series in 1536-well format. The fluorescence intensity (405 nm excitation, 460/530 nm emission) was measured using an EnVision plate reader. Data was normalized relative to Rosiglitazone control (2 uM, 100%), and DMSO only wells (basal, 0%). Concentration-response titration points for each compound were fitted to the Hill equation yielding concentrations of half-maximal stimulation (EC50) and maximal response (efficacy) values. qHTS protocol for PPAR-gamma beta-lactamase assay in agonist mode [Step] [Parameter] [Value] [Description] 1. Reagent; 6 uL; 3000 cells/well 2. Incubation; 37 C for 6 - 6.5 hrs 3. Compounds; 23 nL; 0.59 nM to 92 uM 4. Controls (Rosiglitazone); 23 nL, - One column with dose response, start 19 uM, 1:3 dilutions in duplicates - Final concentrations of 2 uM and 0.5 uM in two columns 5. Incubation; 37 C for 16 hrs 6. Detection reagent; 1 uL of CCF4-dye 7. Incubation; RT for 2 hrs 8. Detection; Fluorescence; Envision plate reader
(In general: Quantitative high-throughput screening tests each substance at several concentrations.)
Take `Cc1ccccc1`: the outcome was inactive. The same measure for `O=C(O)CCC(=O)C(=O)O`: “inactive”.

Take `CCCCCCCC(=O)O`: the result was inactive. The same measure for `IC(I)I`: “inactive”; for `CCCCCCCC/C=C\CCCCCCCC(=O)O`: “inactive”.

For the compound `Nc1ccn([C@H]2CS[C@@H](CO)O2)c(=O)n1`, the outcome was inactive. The same measure for `CC1=C(/C=C/C(C)=C/C=C/C(C)=C/CO)C(C)(C)CCC1`: “inactive”; for `CC1=C2[C@@H]([C@H](C)CC[C@H]2/C=C(\C)C(=O)O)[C@H](O)C1`: “inactive”; for `CC(O)CO` (centres undefined): “inactive”. In the case of `O=C(O)CN(CCN(CC(=O)O)CC(=O)O)CC(=O)O` it was “inactive”; in that of `O=S(=O)(O)O`, “inactive”. The same measure for `CC(C)=O`: “inactive”. For the compound `CCOC(C)=O`, the result was inactive. The same measure for `CC1=CCC(C(C)(C)O)CC1` (centres undefined): “inactive”.

Values taken from PubChem BioAssay (NCATS).
